Test results from PubChem BioAssay (Tox21).
Records with an inconclusive call do not appear. Active and inactive are the calls of the source. Unless noted, the call rests on the fitted dose curve; in most records, active means well fitted curve in the direction sought with a large enough effect in the repeat runs; inconclusive means weak or mixed curves; inactive means no such curve, though single readings can be large; an effect the other way counts as inactive or inconclusive.

Experiments:
[1] = qHTS assay to identify small molecule antagonists of the estrogen related receptor (ERR) signaling pathway from Tox21 library - cell viability counter screen (AID 1224834); further: nearly all actives have a fitted effect of over 30% in size
How it was run: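 ERR cells, 2,000/well; 6 h settle at 37 C/5% CO2; pin-tool compound transfer in DMSO; 17.5 h at 37 C; CellTiter-Fluor, 30 min; fluorescence intensity.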

[2] = biological target: Luciferin 4-monooxygenase (Photinus pyralis) (UniProt P08659); assay: qHTS assay to identify small molecule inhibitors of firefly luciferase (AID 1224835); further: nearly all actives have a fitted effect of over 25% in size
How it was run: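 Quantitative HTS format; KM concentrations of both substrates. Purified P. pyralis FLuc activity quantified from luminescence images.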

[3] = qHTS assay to identify small molecule agonists of the constitutive androstane receptor (CAR) signaling pathway - cell viability counter screen (AID 1224836); further: nearly all actives have a fitted effect of over 45% in size
How it was run: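 Compound titrations (15 concentrations) went onto HepG2-CYP2B6-hCAR cells 4 h after seeding, alongside PK11195 at a final 0.75 uM; a 23 h, 37 C/5% CO2 incubation preceded CellTiter-Fluor viability measurement.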

[4] = qHTS assay to identify small molecule antagonists of the constitutive androstane receptor (CAR) signaling pathway - cell viability counter screen (AID 1224837); further: nearly all actives have a fitted effect of over 45% in size
How it was run: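 Viability was measured with CellTiter-Fluor in a HepG2 line carrying stably transfected hCAR and a CYP2B6-2.2kb construct. Cells were exposed for 23 hr at 37 C to 15 compound concentrations with 50 nM CITCO as agonist.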

[5] = qHTS assay to identify small molecule antagonists of the estrogen related receptor signaling pathway with the pleiotropic PPARgamma coactivator (PGC) from Tox21 10K library - cell viability counter screen (AID 1224840; active means well fitted cell-killing curve with a large enough effect in the repeat runs, not every such curve was filed as active; further: nearly all actives have a fitted effect of over 40% in size)
How it was run: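 Multiplexed viability counter screen in the PGC/ERR cell line: cells treated with DMSO-dissolved compounds for 17.5 hours at 37 C, then viability measured as CellTiter-Fluor fluorescence.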

[6] = biological target: Thyrotropin receptor (Homo sapiens) (UniProt P16473); assay: qHTS assay to identify small molecule agonists of the thyroid stimulating hormone receptor (TSHR) signaling pathway (AID 1224843; calls by dose curve; further: nearly all actives have a fitted effect of over 45% in size)
How it was run: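 Using 15 concentrations per compound in triplicate, cAMP production was monitored in TSHR-HEK293 cells after 30 min compound incubation at RT; HTRF reagents followed, with fluorescence intensity recorded after 1 h.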

[7] = qHTS assay to identify small molecule agonists of the hypoxia (HIF-1) signaling pathway - cell viability counter screen (AID 1224844; calls by dose curve; further: nearly all actives have a fitted effect of over 50% in size)
How it was run: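 Cytotoxicity was measured in parallel with the HRE-driven beta-lactamase readout: after 17 hrs of compound exposure at 37C, HRE-bla ME-180 cells received CellTiter-Glo and luminescence was recorded 30 min later.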

[8] = qHTS assay to identify small molecule agonists of H2AX (AID 1224845; active means well fitted activation curve with a large enough effect in the signal ratio in the repeat runs, not every such curve was filed as active; the % refers to the signal ratio)
How it was run: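 Wild-type CHO-K1 cells plated overnight, then exposed 3 hr at 37C to compounds at 15 concentrations (0.76% DMSO). Lysed, then HTRF anti-pH2AX(S139)-cryptate/anti-H2AX-d2 detection after 24 hr at room temperature; emissions 665 and 620 nm.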

[9] = qHTS assay to identify small molecule agonists of the hypoxia (HIF-1) signaling pathway (AID 1224846; active means well fitted activation curve with a large enough effect in the signal ratio in the repeat runs, not every such curve was filed as active; the % refers to the signal ratio)
How it was run: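 Compounds from the Tox21 10K library, dissolved in DMSO, are tested for induction of a hypoxia response element–controlled beta-lactamase reporter in ME-180 cells. Exposure lasts 17 hrs at 37C after a 5 hr settling period, followed by CCF4-AM FRET substrate.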

[10] = qHTS assay to identify small molecule agonists of H2AX - cell viability counter screen (AID 1224847; calls by dose curve; further: top concentration of the series differs between compounds; nearly all actives have a fitted effect of over 30% in size)
How it was run: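 Read-out: CellTiter-Glo luminescence, 30 min RT. Cells: wild-type CHO-K1, 1000/well, 10% FBS, plated overnight at 37C. Treatment: 15 concentrations, 3 hr, 37C, 0.76% DMSO.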

[11] = qHTS RealTime-Glo MT Cell Viability Assay in HepG2 cells - 24 hour (AID 1224867); further: nearly all actives have a fitted effect of over 50% in size
How it was run: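 qHTS, HepG2, 600 cells/well, RealTime-Glo (NanoLuc + prosubstrate) added with cells; 5 h preincubation; DMSO compound addition; 37 C; luminescence at 0/8/16/24/32/40 h.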

[12] = qHTS RealTime-Glo MT Cell Viability Assay in HEK293 cells - 32 hour (AID 1224868); further: top concentration of the series differs between compounds; nearly all actives have a fitted effect of over 50% in size
How it was run: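 Assay medium contained NanoLuc luciferase plus cell-permeant prosubstrate, added with HEK293 cells at 600 cells/well. After 5 h at 37 C/5% CO2 compounds were added; plates stayed at 37 C for 40 h with serial luminescence reads.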

[13] = A CellTox Green Cytotoxicity Assay to monitor cytotoxicity in HEK293 cells - 0 hour (AID 1224869); further: nearly all actives have a fitted effect of over 50% in size
How it was run: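 Cells (HEK293, 600/well) and dye reagent are dispensed together. After 5 h at 37 C, 23 nL compound is pinned in. Plates stay at 37 C for 40 h with fluorescence read at 0h, 8h, 16h, 24h, 32h and 40h.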

[14] = biological target: Nuclear receptor subfamily 1 group I member 3 (Homo sapiens) (UniProt Q14994); assay: qHTS assay to identify small molecule antagonists of the constitutive androstane receptor (CAR) signaling pathway (AID 1224838);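 further: HepG2 cells stably expressing hCAR with CYP2B6 luciferase reporter stimulated by CITCO; nearly all actives have a fitted effect of over 40% in size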
How it was run: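 Antagonist mode used CITCO at a final 50 nM to activate CAR in human hepatoma HepG2 cells carrying stable hCAR and a 2.2 kb CYP2B6 promoter-luciferase construct. Compounds were tested at 15 concentrations over 24 h, with luminescence as the end point.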

[15] = qHTS assay to identify small molecule antagonists of the estrogen related receptor signaling pathway with the pleiotropic PPARgamma coactivator (PGC) from Tox21 10K library (AID 1224841; call rule not given here)
How it was run: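 Steps: plate 2,000 PGC/ERR cells per well; incubate 6 h at 37 C with 5% CO2; transfer compounds from DMSO stocks by pin tool; incubate 18 h at 37 C; add One-Glo; measure luminescence 30 min later.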

[16] = qHTS assay to identify small molecule agonists of the estrogen related receptor signaling pathway with the pleiotropic PPARgamma coactivator (PGC) from Tox21 10K library (AID 1224842); further: nearly all actives have a fitted effect of over 15% in size
How it was run: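 PGC/ERR reporter cells (NTP line) were seeded 2,000 per well, rested 6 h at 37 C/5% CO2, then pin-dosed with compounds in DMSO for 18 h at 37 C; luciferase read by One-Glo luminescence after 30 min at room temperature.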

[17] = qHTS assay to identify small molecule antagonists of the estrogen related receptor (ERR) signaling pathway from Tox21 library (AID 1224848); further: nearly all actives have a fitted effect of over 50% in size
How it was run: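 Tox21 10K compounds in DMSO tested for ERR pathway antagonism in NTP's ERR cell line; 18 h, 37 C exposure; ONE-Glo luminescence.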

[18] = qHTS assay to identify small molecule agonists of the estrogen related receptor (ERR) signaling pathway from Tox21 library (AID 1224849; calls by dose curve; further: nearly all actives have a fitted effect of over 15% in size); details: ERR reporter cell line, ONE-Glo luciferase, 18 h; at 92.4 µM (top of the series) unless noted
How it was run: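 Cells carrying the ERR reporter were plated and allowed to settle for 6 h, exposed to library compounds for 18 h at 37 C, then lysed with ONE-Glo and luminescence measured.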
On the % scale 0 is the no-effect control and ±100 the full control effect.

Chain of Thyrotropin receptor (Homo sapiens) (P16473 whole entry, looked up): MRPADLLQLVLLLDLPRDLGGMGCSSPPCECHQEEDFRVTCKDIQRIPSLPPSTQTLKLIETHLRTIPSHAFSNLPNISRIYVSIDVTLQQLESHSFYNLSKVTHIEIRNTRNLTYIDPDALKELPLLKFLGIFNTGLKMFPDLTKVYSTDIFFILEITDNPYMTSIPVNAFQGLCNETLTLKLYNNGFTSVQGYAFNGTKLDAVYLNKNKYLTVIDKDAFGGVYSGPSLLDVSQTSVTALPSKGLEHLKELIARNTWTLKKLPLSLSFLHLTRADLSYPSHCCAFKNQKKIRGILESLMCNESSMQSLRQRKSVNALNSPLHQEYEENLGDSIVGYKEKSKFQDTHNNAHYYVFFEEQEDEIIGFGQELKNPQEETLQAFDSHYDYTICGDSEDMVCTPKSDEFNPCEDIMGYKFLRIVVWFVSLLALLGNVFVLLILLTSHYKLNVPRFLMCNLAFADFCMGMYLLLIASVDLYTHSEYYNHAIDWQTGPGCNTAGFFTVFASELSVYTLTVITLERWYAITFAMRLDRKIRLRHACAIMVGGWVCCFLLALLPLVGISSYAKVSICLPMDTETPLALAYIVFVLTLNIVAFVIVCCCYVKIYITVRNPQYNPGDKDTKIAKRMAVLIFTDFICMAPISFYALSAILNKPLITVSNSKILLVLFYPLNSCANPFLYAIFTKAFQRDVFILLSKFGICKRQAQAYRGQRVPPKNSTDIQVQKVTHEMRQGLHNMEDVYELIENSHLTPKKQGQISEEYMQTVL
Chain of Luciferin 4-monooxygenase (Photinus pyralis) (P08659 whole entry, looked up): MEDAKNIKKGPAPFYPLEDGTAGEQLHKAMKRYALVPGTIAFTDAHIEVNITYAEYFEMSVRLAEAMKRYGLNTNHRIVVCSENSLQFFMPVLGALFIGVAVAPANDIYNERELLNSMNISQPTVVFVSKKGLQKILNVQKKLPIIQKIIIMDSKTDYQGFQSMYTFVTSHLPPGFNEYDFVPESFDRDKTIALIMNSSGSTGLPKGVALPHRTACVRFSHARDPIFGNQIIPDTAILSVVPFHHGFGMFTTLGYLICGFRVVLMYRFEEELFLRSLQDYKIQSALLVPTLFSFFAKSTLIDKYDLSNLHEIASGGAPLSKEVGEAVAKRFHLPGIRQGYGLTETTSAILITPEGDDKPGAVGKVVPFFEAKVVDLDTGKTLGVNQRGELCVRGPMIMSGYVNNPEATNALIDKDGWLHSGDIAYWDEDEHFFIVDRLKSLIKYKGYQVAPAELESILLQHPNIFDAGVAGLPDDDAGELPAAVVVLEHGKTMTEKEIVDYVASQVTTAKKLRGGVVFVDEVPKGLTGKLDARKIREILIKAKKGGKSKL
Chain of Nuclear receptor subfamily 1 group I member 3 (Homo sapiens) (Q14994 whole entry, looked up): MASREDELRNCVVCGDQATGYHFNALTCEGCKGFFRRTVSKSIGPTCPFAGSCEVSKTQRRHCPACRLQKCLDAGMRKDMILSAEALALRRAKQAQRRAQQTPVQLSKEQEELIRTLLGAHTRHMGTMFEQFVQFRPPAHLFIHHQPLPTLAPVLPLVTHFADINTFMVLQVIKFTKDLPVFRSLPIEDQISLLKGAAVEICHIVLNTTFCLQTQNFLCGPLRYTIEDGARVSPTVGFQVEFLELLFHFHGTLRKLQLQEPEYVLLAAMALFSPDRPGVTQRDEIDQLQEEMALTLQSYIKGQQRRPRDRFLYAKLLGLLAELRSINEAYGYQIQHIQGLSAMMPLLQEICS

Cc1ccc2c(Cl)cc(Cl)c(O)c2n1
inactive: Potency [1] | Potency [2] | Potency [3] | Potency [4] | Potency [5] | Potency [6] | Potency [7] | Potency [8] | outcome [9] | Potency [10] | outcome [11] | Potency [12] | Potency [13]

Clc1cccc(C(c2ccc3nc[nH]c3c2)n2ccnc2)c1 (stereo not drawn)
inactive: Potency [1] | Potency [2] | Potency [3] | Potency [4] | Potency [14] | Potency [5] | Potency [7] | outcome [9] | Potency [10] | outcome [11] | Potency [13]

CCCCCCCCCCCCCCCCCCCl
inactive: viability change, negative = cytotoxic [1] -0.218% [at 8.39 µM] | activity change, negative = inhibition [2] 2.69% [at 10.5 µM] | viability change, negative = cytotoxic [3] 3.36% [at 8.39 µM] | activity change, negative = cytotoxicity [4] 3.1% [at 8.39 µM] | viability change, negative = cytotoxic [5] 10.7% [at 8.39 µM] | activity, negative = inhibition [15] 20.1% [at 8.39 µM] | activation [16] 1.05% [at 8.39 µM] | activation [6] -0.25% [at 8.39 µM] | activity change, negative = cytotoxicity [7] 0.227% [at 6.97 µM] | activation (H2AX phosphorylation) [8] -0.95% [at 14 µM] | activation [9] 0.175% [at 7.01 µM] | activity change, negative = cytotoxicity [10] 2.91% [at 14 µM] | activity, negative = inhibition [17] 23.3% [at 8.39 µM] | activity change, negative = cytotoxicity [11] 1.13% [at 6.97 µM] | activity change, negative = cytotoxic [12] -2.36% [at 6.97 µM] | cytotoxicity [13] 0.805% [at 6.97 µM]

CCCCCCCCCCCC(=O)OCC
inactive: Potency [1] | Potency [2] | Potency [3] | Potency [4] | Potency [5] | Potency [6] | Potency [7] | Potency [8] | outcome [9] | Potency [10] | outcome [11] | Potency [12] | Potency [13]

CCCC(=O)OCc1ccccc1
inactive: Potency [1] | Potency [2] | Potency [3] | Potency [4] | Potency [5] | Potency [15] | Potency [16] | Potency [6] | Potency [8] | Potency [17] | activity change, positive = activation [18] 0.0767% | outcome [11] | Potency [13]

CCCCCC1CCC(=O)O1 (stereo not drawn)
inactive: Potency [1] | Potency [2] | Potency [3] | Potency [4] | Potency [5] | Potency [15] | Potency [16] | Potency [6] | Potency [7] | Potency [8] | outcome [9] | Potency [10] | Potency [17] | activity change, positive = activation [18] 4.33% | outcome [11] | Potency [12] | Potency [13]
